Hits are enriched below; roughly 10% of the tested compounds scored in any of these assays.
hNpr1 antagonist: Natriuretic polypeptide receptor (hNpr1) antagonism - Primary qHTS; HEK293 hNpr1 GloSensor cGMP, ANP-stimulated luminescence; Atrial natriuretic peptide receptor 1 (Homo sapiens), P16066; AID 1347048, 2019; 76,000 tested, 1.6% active; Potency, µM (top dose mostly 46.3 µM), without a hit: at the top dose activity change, negative = inhibition, usual class: inhibitors; calls by dose curve; further: nearly all actives have a fitted effect of over 60% in size
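HEK293 cells stably expressing human Npr1 and cGMP GloSensor pGS-40F, loaded 2 h with 2% GloSensor reagent, given compound 30 min at room temperature. Luminescence read before and 20 min after 0.1 nM hNppA.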
GPT2 inhibitor: Primary qHTS assay for inhibitors of Glutamate pyruvate transaminase 2 (GPT2); Alanine aminotransferase 2 (Homo sapiens), Q8TD30; Recombinant GPT2, coupled pyruvate oxidase/HRP Amplex Red fluorescence; Potency, µM (top dose mostly 57.7 µM), for inactives: at the highest dose activity change, negative = inhibition, most hits filed as inhibitors; 100,000 tested, 0.25% active; further: nearly all actives have a fitted effect of over 60% in size
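Recombinant GPT2 (10ng/uL) with 250uM a-KG and 2mM L-alanine, 30 min at room temperature, in HEPES pH 7.5 buffer. Pyruvate detected by pyruvate oxidase/HRP/Amplex Red fluorescence after 30 min in the dark; AOA (50uM) as positive control.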
HEK293 tox: Cytotoxic Profiling in HEK 293 Cell Line of Diverse Libraries Using Quantitative High-Throughput Screening; AID 1345083, 2018; 94,000 tested, 6.6% active; HEK 293 viability, ATP luminescence (CellTiter-Glo), 48-72 h; Potency, µM (titrated, usually from 115 µM), for inactives: top-dose activity change, negative = cytotoxicity, usual class: inhibitors; further: nearly all actives have a fitted effect of over 60% in size
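HEK 293 cells seeded at 250 cells/well were exposed to compound for 48 or 72 hr at 37 degree Celsius. Viability taken as ATP content by CellTiter-Glo luminescence.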
NIH3T3 tox: Cytotoxic Profiling in NIH 3T3 Cell Line of Diverse Libraries Using Quantitative High-Throughput Screening. NIH 3T3 viability, CellTiter-Glo ATP luminescence, 48-72 h. 94,000 tested, 4.3% active. Potency, µM (doses to about 96.7 µM), for the others: at the top dose activity change, negative = cytotoxicity, usual class: inhibitors; further: nearly all actives have a fitted effect of over 55% in size
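ATP-dependent luminescence (CellTiter-Glo) served as the viability signal for NIH 3T3 cells treated with compound for 48 or 72 hr at 37 °C.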
Luciferase inh: Firefly luciferase inhibition profiling of diverse chemical library using quantitative high-throughput screening. Luciferin 4-monooxygenase (Photinus pyralis), P08659. purified P. pyralis luciferase, luminescence, biochemical. Potency, µM (highest dose often 115 µM), most hits filed as inhibitors. 76,000 tested, 2.5% active. AID 1347043, 2019; further: nearly all actives have a fitted effect of over 65% in size
Target sequence (P08659 whole entry, looked up): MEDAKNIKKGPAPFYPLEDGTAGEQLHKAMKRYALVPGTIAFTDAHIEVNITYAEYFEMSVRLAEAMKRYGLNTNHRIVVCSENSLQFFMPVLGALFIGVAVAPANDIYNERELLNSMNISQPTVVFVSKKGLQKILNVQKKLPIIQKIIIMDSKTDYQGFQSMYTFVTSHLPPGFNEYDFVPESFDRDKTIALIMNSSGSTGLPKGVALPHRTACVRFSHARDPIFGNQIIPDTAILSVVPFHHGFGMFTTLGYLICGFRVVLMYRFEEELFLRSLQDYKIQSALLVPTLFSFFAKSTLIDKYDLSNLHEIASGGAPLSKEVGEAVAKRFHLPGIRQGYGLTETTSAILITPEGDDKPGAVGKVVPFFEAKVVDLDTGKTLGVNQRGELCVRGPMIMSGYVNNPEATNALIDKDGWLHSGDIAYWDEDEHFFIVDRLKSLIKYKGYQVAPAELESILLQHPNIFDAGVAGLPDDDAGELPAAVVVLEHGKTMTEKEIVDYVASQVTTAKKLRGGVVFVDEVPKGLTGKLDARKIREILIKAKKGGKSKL
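Purified P. pyralis luciferase (10nM final) in 50mM Tris acetate pH 7.5, 10mM Mg acetate, 0.01% Tween-20, 0.05% BSA with 10uM D-luciferin and 10uM ATP. Compounds titrated qHTS. Luminescence imaged on CCD.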
Active calls of the source: *; i = inactive; ? = inconclusive; / = no result shown; [ ] = dose if it differs, or a comment. Unless noted, the call rests on the fitted dose curve; in most records, active means well fitted curve in the direction sought with a large enough effect; inconclusive means small, poorly fitted or top-dose-only effect, or another doubt; inactive means no such curve, though single readings can be large; an effect the other way counts as inactive or inconclusive. On the % scale 0 is the no-effect control and ±100 the full control effect; potency means the concentration at half of the fitted maximal effect.

SMILES | hNpr1 antagonist | GPT2 inhibitor | HEK293 tox | NIH3T3 tox | Luciferase inh
C=CC1(C)CC=C2C(CCC3C(C)(C(=O)O)CCCC23C)C1 (stereo not given) | / | 3.2% | / | / | /
c1ccc(-c2cc3c(ccn3Cc3ccncc3)c(N3CCOCC3)n2)cc1 | -7.8%[70.6 µM] | ? | ? | ? | i
O=C(CCC1CCN(S(=O)(=O)c2ccccc2)CC1)NCc1ccc(F)cc1 | -24.7% | 3.4% | ? | ? | i
Cc1nn(-c2ccccc2)c2c1C(C)N(C1CN(C(=O)NC3CCCC3)C1)C2=O (stereo not given) | / | / | ? | 28.2µM* | /
CCOC(=O)C1(Cc2ccccc2C(F)(F)F)CCN(Cc2ccccn2)CC1 | -1.3% | ? | 39.8µM* | ? | i
COc1ccc(CCC(=O)N2CCCCCC2CN2CCC(C)CC2)cc1 (stereo not given) | / | i | ? | ? | /
O=C(Nc1cccc(F)c1)C1CCCN(Cc2cccc(-c3cccs3)c2)C1 (stereo not given) | / | / | 31.6µM* | ? | /
O=C(NC1CC1)c1ccccc1OC1CN(Cc2cccc(C(F)(F)F)c2)C1 | -23.8% | 2.2% | 31.6µM* | ? | i
CCCn1nc(C)c(-c2cc(C(=O)N3CCCC(Cc4nncn4Cc4ccccc4)C3)[nH]n2)c1C (stereo not given) | -4.6% | -7.2% | i | i | i
Cc1nn2c(c1-c1cccnc1N1CCOCC1)N(Cc1ccccc1)CCC2 | -27.4%[70.6 µM] | -18.3%[88.5 µM] | 63.1µM* | ? | i
CC(CN1CC2(CCN(C(=O)c3ccc(=O)n(C)n3)CC2)OC1=O)c1ccccc1 (stereo not given) | -6.1% | -18.9% | 0.0% | -33.2% | i
COCCN(C)C(=O)C(C)(C)Oc1nn(Cc2cccc(Cl)c2)c2ccccc12 | -21.7%[70.6 µM] | -7.9%[88.5 µM] | 89.1µM* | 79.4µM* | i
CN1CC(=O)N(C2CCCNCC2)Cc2c1ncnc2N1CCN(c2ncccn2)CC1 (stereo not given) | / | -25.7% | i | i | /
O=C(NCCc1ccccc1)c1nc2sccn2c1-c1ccncc1 | / | -12.5% | -7.7% | -22.5% | /
O=C(NCCc1ccc(Cl)cc1)C1CCCN(c2ccnc3ccnn23)C1 (stereo not given) | / | i | ? | -18.7% | /
O=C(CCCc1cn[nH]c1)N1CCCC(CCc2c(F)cccc2F)C1 (stereo not given) | -20.7% | i | 50.1µM* | ? | i
COCCN1C(=O)CCc2cc(NC(=O)c3ccc(C)cc3C)ccc21 | 0.0% | -15.1% | ? | ? | 39.8µM*
CCOc1ccccc1C1NC(=O)N(CC(=O)Nc2ccc(C)c(F)c2)C2=C1C(=O)OC2 (stereo not given) | -19.9% | 3.1% | ? | ? | i
CCOCCCNC(=O)c1cc(-c2ccccc2C(F)(F)F)nc2c1cnn2C | / | / | -10.7% | -15.9% | /
Cc1ccc(C)c(-c2cc3c(=O)n(CCNC(=O)c4ccc(C#N)cc4)ccn3n2)c1 | -23.3% | i | 12.6µM* | ? | i
Cc1nc(CN2C(=O)OC3(CCN(C(=O)c4ccnn4C)CC3)C2(C)c2ccccc2)cs1 (stereo not given) | -0.1% | 0.7% | 2.3% | 31.6µM* | i
Cc1ccsc1C(=O)Nc1ccc(-c2nnc3n2CCCC3)cc1 | 1.5% | i | -26.9% | ? | 35.5µM*
Cc1cnc(C)n1C1CCN(C(=O)CCC2CCCC2)CC1 | / | -6.2% | -26.3% | -29.4% | /
O=C(NC1CCCN(c2cc(-c3ccccc3)[nH]n2)C1)c1ccc2[nH]ccc2c1 (stereo not given) | -20.4% | -20.7% | ? | ? | 31.6µM*
CC(C)C[C@@H]1N[C@H](C(=O)NCCN2CCCC2)Cc2c[nH]c3cccc1c23 | -6.9%[70.6 µM] | i | ? | ? | i

Compound activity from PubChem.
